Bioassay records deposited in PubChem BioAssay by National Center for Advancing Translational Sciences (NCATS).
KB-V1 MDR tox – KB-V1 MDR subline cytotoxicity; KB-V1 MDR cells viability, CellTiter-Glo, 72 h; Potency, µM (series often up to 46.1 µM), hits mostly cytotoxic; 3.4% of 400,000 active; AID 1347076; note: nearly all actives have a fitted effect of over 60% in size
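Drug-selected KB-V1 cells, grown in DMEM lacking phenol red with 10% FBS, receive compound titrations; after three days at 37 degrees C, surviving cell ATP is quantified by CellTiter-Glo luminescence and responses normalized and curve-fitted.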
KB-3-1 cytotox – kills parental KB-3-1 adenocarcinoma cells; KB-3-1 viability, CellTiter-Glo ATP luminescence, 72 h; Potency, µM (highest dose often 46.1 µM), actives largely listed as cytotoxic; 1.4% of 400,000 active; note: nearly all actives have a fitted effect of over 60% in size
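KB-3-1 cells, DMEM (no phenol red) + 10% FBS; compound by pin transfer, 72 h, 37 °C. Readout: CellTiter-Glo luminescence after 10 min. Data normalized, curve-fitted.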
HT1080 IDH1KD tx – HT-1080 IDH1 knockdown cell toxicity (counter line) | HT-1080 IDH1 knockdown viability, ATP luminescence, 48 h | Potency, µM (highest dose often 46.1 µM), without a hit: top-dose activity, negative = toxicity, usual class: cytotoxic | 2% of 360,000 active;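 note: 0% = DMSO wells and -100% = cell-free medium wells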
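Assay cells: HT-1080 with IDH1 knockdown, 750 per well, RPMI/5% FBS. Exposure: 48 h at 37 °C following 2 h pre-incubation. Read: CellTiter-Glo luminescence; fitted concentration-response, curve class assigned.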
HT1080NT lethal – kills 2HG-producing HT-1080-NT fibrosarcoma cells. HT-1080-NT fibrosarcoma viability, CellTiter-Glo ATP luminescence, 48 h. Potency, µM (doses to about 46.1 µM), inactives show top-dose activity, negative = less viability, usual class: cytotoxic. 1.6% of 360,000 active;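 note: NT is the 2HG producing partner of a matched IDH1 knockdown line; 0% = DMSO-treated cells and -100% = media-only wells without cells; nearly all actives have a fitted effect of over 55% in size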
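A 48-hour cytotoxicity screen used HT-1080-NT cells plated 2 hours before compound delivery. ATP-based CellTiter-Glo luminescence measured viability, normalized to DMSO and no-cell controls.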
Starred values were filed as active, the others as inactive; i = inactive; ? = inconclusive; . = no result shown; [ ] = another dose, or the depositor's remark. A selection: hits, their analogues and other compounds. The true share with any hit is near 5.7%. Calls come from the whole dose curve; as a rule, active = well fitted curve in the direction sought with a large enough effect; inconclusive = small, poorly fitted or top-dose-only effect, or another doubt; inactive = no such curve, though single readings can be large; an effect the other way counts as inactive or inconclusive. Unless noted, % is set by controls: 0 for no effect and ±100 for the full control effect; potency is the fitted concentration of half-maximal effect.

SMILES | KB-V1 MDR tox | KB-3-1 cytotox | HT1080 IDH1KD tx | HT1080NT lethal
COc1ccc(CN2C[C@H]3CCCN3c3cc(Br)ccc3S2(=O)=O)cc1 | ? | 1.8µM* | 2.6µM* | ?
CCCC(=O)N(c1ccc2oc(C)c(C(C)=O)c2c1)S(=O)(=O)c1ccc(CC)cc1 | 2.9µM* | 3.7µM* | . | .
CCc1nc(SCC(=O)Nc2ccc3c(c2)OCCO3)c2oc3ccccc3c2n1 | 21µM* | ? | 0% | 2%
Cc1cccc(NC(=O)c2ccc(S(=O)(=O)NCc3ccco3)cc2)n1 | ? | i | -8% | -4%
Cc1ccccc1C(=O)O/N=C(\N)Cc1cccs1 | i | ? | 18µM* | ?
COc1ccc(S(=O)(=O)Nc2cc(OC)c(NC(=O)c3ccco3)cc2OC)cc1 | i | i | 1% | -3%
CCCCCCn1c(SCC#N)nc2ccccc2c1=O | i | i | . | .
CC(=O)NC1=NC(=O)/C(=C/c2cn(C(C)=O)nc2-c2ccccc2)S1 | ? | i | 0% | 11%
CCc1ccc(NCc2cc3ccc(OC)cc3n(CC(=O)Nc3ccc(C)c(Cl)c3)c2=O)cc1 | i | ? | . | .
O=C(CN1C(=O)CCC1=O)NNc1ccc2ccccc2c1 | i | i | 2.3µM* | 2.9µM*
C[C@H](O)[C@@H]1CN2CCc3c([nH]c4ccc(-c5ccc6c(c5)OCO6)cc34)[C@@H]2C[C@@H]1N(C)C(=O)NC1CCCCC1 | ? | 0.58µM* | 1% | 0%
CC(=O)c1ccc(NC(=S)NC(C)c2ccc(Cl)cc2Cl)cc1 (stereo unspecified) | 18µM* | i | ? | ?
CN(C)CCNc1oc(-c2ccc(COc3ccc(Cl)cc3)o2)nc1C#N | i | i | . | .
CCn1cc(C(=O)NCCc2ccc(Cl)cc2)c(=O)c2cc(S(=O)(=O)N3CCC(C)CC3)ccc21 | i | i | . | .
COc1ccc2sc(-c3ccc(N(C)C)cc3)c(C#CCCO)c2c1 | ? | ? | ? | 16µM*
CCN1CCN(C(=O)/C=C/c2ccc([N+](=O)[O-])cc2)CC1 | i | i | -6% | -1%
c1ccc(CCNc2ncnc3ccccc23)cc1 | ? | ? | 2.1µM* | ?
Cc1cc(N2CCCC(C(=O)Nc3ccc4c(c3)CCC4)C2)n2ncnc2n1 (stereo unspecified) | 4.6µM* | ? | ? | -4%
COc1cc(CNC2CCCCCCC2)ccc1OCC(N)=O | i | i | -2% | -2%
CC1Cc2cc(-c3csc(NC(=O)Cc4cccs4)n3)ccc2N1S(C)(=O)=O (stereo unspecified) | 2.6µM* | 3.3µM* | ? | -11%
NS(=O)(=O)c1ccc(NC(=O)CN2C(=O)COc3ccc(Cl)cc32)cc1 | i | i | . | .
CCn1c(N2CCN(S(=O)(=O)c3ccccc3C(F)(F)F)CC2)nc2ccccc21 | 18µM* | i | -26% | ?
COc1ccc(-n2c(=O)c3c(c4cc(OC)ccc4n3C)n(C)c2=O)cc1 | i | i | . | .
Cc1c(C(=O)NCCS(=O)(=O)N2CCN(c3ccccc3F)CC2)cccc1[N+](=O)[O-] | ? | 23µM* | ? | ?
Cc1ccc(OCC(O)Cn2c(=N)n(CCN3CCCCC3)c3ccccc32)cc1 (stereo unspecified) | 23µM* | 21µM* | ? | 16µM*
SMILES | KB-V1 MDR tox | KB-3-1 cytotox | HT1080 IDH1KD tx | HT1080NT lethal
CC1(C)Cc2c(cnn2-c2ccccc2)C(=O)/C1=N\NC(=O)c1ccncc1 | i | i | -7% | -9%
Cc1ccc2[nH]c3c(c2c1)CN(C(=O)CN1CCN(Cc2ccc4c(c2)OCO4)CC1)CC3 | i | ? | ? | 21µM*
Cc1cc(C)cc(Nc2cc(C(=O)NCc3ccccc3)c3ccccc3n2)c1 | i | ? | . | .
CCOc1ccc(S(=O)(=O)Nc2ccc3oc(C)c(C(=O)OCCOC)c3c2)cc1 | ? | 5.8µM* | . | .
COc1ccccc1NS(=O)(=O)c1cc(C(=O)NCC(c2ccc(F)cc2)N2CCOCC2)ccc1C (stereo unspecified) | i | i | -5% | -2%
CN(Cc1ccccc1NCC(=O)Nc1ccccc1C#N)C1CCCCC1 | i | i | -10% | -20%
COC(=O)Cc1c(C)c2cc3c(c(C)c2oc1=O)OCN(CCc1ccc(F)cc1)C3 | i | i | . | .
CCn1c2c(c(=N)c3c1CCC3)CCC2 | i | i | 20% | 7%
CCN(CC)CCCNC(=S)N1CCN(c2nc(-c3ccc(F)cc3)cs2)CC1 | ? | i | 8.2µM* | 21µM*
CCN(CC)CCCNC(=O)c1cc2c(-c3cccc(OC)c3)nn(C)c2s1 | i | i | ? | ?
